From PubChem BioAssay (EPA / NIEHS)
Activity calls are given as the source filed them. Rule for the calls: active = hit-call score of the fitted dose curve at least 0.9, where 1 is the maximum; inactive = score below 0.9.

Tests used:
[1] = read-out: Tumor necrosis factor receptor superfamily member 6 (Homo sapiens) (UniProt P25445); test: LTEA_HepaRG_FAS: Life Technologies and Expression Analysis (LTEA) Assay for Fas cell surface death receptor (FAS) using HepaRG (AID 2283447); details: mRNA level, 48 h; actives raise or lower the signal
Outline: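 FAS transcript level was measured by TaqMan qRT-PCR against three housekeeping genes after 48 h chemical exposure. Cells were HepaRG, 0.5% DMSO vehicle, with a top concentration of 100 uM and half-log dilutions over eight points, in duplicate.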

[2] = read-out: Fatty acid synthase (Homo sapiens) (UniProt P49327); test: LTEA_HepaRG_FASN: Life Technologies and Expression Analysis (LTEA) Assay for Fatty Acid Synthase (FASN) using HepaRG (AID 2283448); details: mRNA level, 48 h; actives raise or lower the signal;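 for AC50: differentiated human HepaRG liver cells in serum-free induction medium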
Outline: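 Cells were plated, cultured 48 h, switched to serum-free induction medium, then dosed in duplicate (max 100 uM, half-log dilutions, 0.5% DMSO) for 48 h. RNA was then isolated and FASN quantified by qRT-PCR.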

[3] = read-out: Cyclin D2 (CCND2), CCND2 (gene 894); test: LTEA_HepaRG_CCND2: Life Technologies and Expression Analysis (LTEA) Assay for Cyclin D2 (CCND2) using HepaRG (AID 2283449); details: mRNA level, 48 h; actives raise or lower the signal
Outline: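 CCND2 transcript levels, quantified by qRT-PCR and normalised to three housekeeping genes, were fitted bidirectionally against 0.5% DMSO. HepaRG cultures were dosed 48 h in duplicate with an 8-point half-log series up to 100 uM.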

[4] = read-out: Cyclin Dependent Kinase Inhibitor 1A (CDKN1A), CDKN1A (gene 1026); test: LTEA_HepaRG_CDKN1A: Life Technologies and Expression Analysis (LTEA) Assay for Cyclin Dependent Kinase Inhibitor 1A (CDKN1A) using HepaRG (AID 2283450); details: mRNA level, 48 h; actives raise or lower the signal
Outline: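 Gain or loss of CDKN1A transcript is scored by bidirectional fitting against 0.5% DMSO vehicle. Human HepaRG cultures receive chemicals for 48 h across an 8-point series peaking at 100 uM; expression comes from qRT-PCR.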

[5] = read-out: Cyclin D1 (CCND1), CCND1 (gene 595); test: LTEA_HepaRG_CCND1: Life Technologies and Expression Analysis (LTEA) Assay for Cyclin D1 (CCND1) using HepaRG (AID 2283451); details: mRNA level, 48 h; actives raise or lower the signal;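 for AC50: differentiated human HepaRG liver cells in serum-free induction medium; TaqMan qRT-PCR transcript level normalised to ACTB GAPDH and POLR2A housekeeping genes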
Outline: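 Expression change is measured by qRT-PCR in HepaRG cells after 48 h treatment across eight concentrations topping at 100 uM, with duplicate wells and DMSO (0.5%) serving as baseline for bidirectional fitting.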

[6] = read-out: catalase (CAT), CAT (gene 847); test: LTEA_HepaRG_CAT: Life Technologies and Expression Analysis (LTEA) Assay for catalase (CAT) using HepaRG (AID 2283452); details: mRNA level, 48 h; actives raise or lower the signal;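 for AC50: TaqMan qRT-PCR signal normalized to ACTB GAPDH and POLR2A housekeeping genes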
Outline: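 Expression of CAT was quantified by TaqMan qRT-PCR with ACTB/GAPDH/POLR2A normalization after 48 h chemical exposure of HepaRG. Eight-point half-log series, top 100 uM, in 0.5% DMSO; gain or loss fitted against vehicle.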

[7] = read-out: Cytochrome P450 (CYP1A1), CYP1A1 (gene 1543); test: LTEA_HepaRG_CYP1A1: Life Technologies and Expression Analysis (LTEA) Assay for Cytochrome P450 (CYP1A1) using HepaRG (AID 2283454); details: mRNA level, 48 h; actives raise or lower the signal
Outline: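 Using HepaRG cultures with 0.5% DMSO as vehicle, eight-concentration exposures (max 100 uM) lasted 48 h. Transcript levels were measured by TaqMan qRT-PCR and normalized to ACTB, GAPDH and POLR2A.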

[8] = read-out: CFLAR gene, CFLAR (gene 8837); test: LTEA_HepaRG_CFLAR: Life Technologies and Expression Analysis (LTEA) Assay for CFLAR gene using HepaRG (AID 2283455); details: mRNA level, 48 h; actives raise or lower the signal
Outline: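 Transcript level by qRT-PCR (normalized to ACTB, GAPDH and POLR2A) after 48 h chemical exposure of HepaRG cells, top concentration 100 uM with half-log steps, 0.5% DMSO vehicle, duplicates; fitted bidirectionally against DMSO baseline.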

[9] = read-out: Forkhead box O1 (FOXO1), FOXO1 (gene 2308); test: LTEA_HepaRG_FOXO1: Life Technologies and Expression Analysis (LTEA) Assay for Forkhead box O1 (FOXO1) using HepaRG (AID 2283456); details: mRNA level, 48 h; actives raise or lower the signal
Outline: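 FOXO1 transcript quantified by qRT-PCR after 48 h chemical exposure (top 100 uM, half-log steps, 0.5% DMSO) of HepaRG cells, housekeeping-normalized (ACTB/GAPDH/POLR2A). Changes fitted in both directions relative to vehicle.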

[10] = read-out: growth arrest and DNA damage 45 (GADD45A), GADD45A (gene 1647); test: LTEA_HepaRG_GADD45A: Life Technologies and Expression Analysis (LTEA) Assay for growth arrest and DNA damage 45 (GADD45A) using HepaRG (AID 2283458); details: mRNA level, 48 h; actives raise or lower the signal
Outline: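 Transcript induction or loss, quantified by TaqMan qRT-PCR against three housekeeping genes, is the read-out. HepaRG cells received chemicals for 48 h across eight half-log concentrations from 100 uM in 0.5% DMSO; gain and loss fitted relative to DMSO.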

[11] = read-out: Forkhead box O3 (FOXO3), FOXO3 (gene 2309); test: LTEA_HepaRG_FOXO3: Life Technologies and Expression Analysis (LTEA) Assay for Forkhead box O3 (FOXO3) using HepaRG (AID 2283459); details: mRNA level, 48 h; actives raise or lower the signal
Outline: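 FOXO3 transcript measured by qRT-PCR (normalized to ACTB, GAPDH, POLR2A) after 48 h exposure of HepaRG cells in serum-free induction medium. Duplicates, eight half-log concentrations up to 100 uM, 0.5% DMSO; gain or loss fitted against DMSO.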

[12] = read-out: ABC Transporter (ABCB1), ABCB1 (gene 5243); test: LTEA_HepaRG_ABCB1: Life Technologies and Expression Analysis (LTEA) Assay for ABC Transporter (ABCB1) using HepaRG (AID 2283460); details: mRNA level, 48 h; actives raise or lower the signal
Outline: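 ABCB1 transcript level measured by TaqMan qRT-PCR against three housekeeping genes after 48 h chemical exposure of differentiated HepaRG cells. Top concentration 100 uM, half-log steps, eight points, 0.5% DMSO vehicle; bidirectional fit relative to DMSO.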

[13] = read-out: ABC Transporter (ABCC3), ABCC3 (gene 8714); test: LTEA_HepaRG_ABCC3: Life Technologies and Expression Analysis (LTEA) Assay for ABC Transporter (ABCC3) using HepaRG (AID 2283462); details: mRNA level, 48 h; actives raise or lower the signal
Outline: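 Transcriptional change of ABCC3 in HepaRG after 48 h treatment, determined by qRT-PCR normalized to endogenous controls. Concentrations spanned eight half-log steps to 100 uM in 0.5% DMSO.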

[14] = read-out: ABC Transporter (ABCB11), ABCB11 (gene 8647); test: LTEA_HepaRG_ABCB11: Life Technologies and Expression Analysis (LTEA) Assay for ABC Transporter (ABCB11) using HepaRG (AID 2283463); details: mRNA level, 48 h; actives raise or lower the signal
Outline: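 ABCB11 transcript levels quantified by TaqMan qRT-PCR against three housekeeping genes after 48 h chemical exposure of HepaRG cultures. Concentrations up to 100 uM in half-log steps, 0.5% DMSO vehicle; both induction and suppression scored.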

[15] = CEETOX_H295R_PROG: CeeTox H295R High-throughput Steroidogenesis Assay for Progesterone (PROG) (AID 2283442); details: actives raise or lower the signal;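 note: human H295R adrenal cells primed with 10 µM forskolin before dosing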
Outline: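 Measured analyte is progesterone secreted by H295R cells at 48 h of chemical treatment, following 10 uM forskolin priming. Quantitation used HPLC-MS/MS against a 7-point standard curve; cytotoxicity was checked by MTT absorbance.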

[16] = read-out: flavin-containing dimethylaniline monooxygenases 3 (FMO3), FMO3 (gene 2328); test: LTEA_HepaRG_FMO3: Life Technologies and Expression Analysis (LTEA) Assay for flavin-containing dimethylaniline monooxygenases 3 (FMO3) using HepaRG (AID 2283453); details: mRNA level, 48 h; actives raise or lower the signal;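 note: differentiated human HepaRG liver cells in serum-free induction medium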
Outline: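 FMO3 transcript quantified by TaqMan qRT-PCR against three housekeeping genes after 48 h chemical exposure of HepaRG cells. Eight-point half-log series, top 100 uM, 0.5% DMSO vehicle; phenobarbital 1mM induction control; up- or down-regulation fitted.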

[17] = read-out: growth arrest and DNA damage 45 (GADD45B), GADD45B (gene 4616); test: LTEA_HepaRG_GADD45B: Life Technologies and Expression Analysis (LTEA) Assay for growth arrest and DNA damage 45 (GADD45B) using HepaRG (AID 2283461); details: mRNA level, 48 h; actives raise or lower the signal
Outline: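 Human HepaRG monolayers receive chemicals for 48 h at eight half-log concentrations, highest 100 uM, in 0.5% DMSO. Expression is measured by TaqMan qRT-PCR and normalized to ACTB, GAPDH and POLR2A.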

[18] = CEETOX_H295R_ESTRADIOL: CeeTox H295R High-throughput Steroidogenesis Assay for Estradiol (AID 2283440); details: actives raise or lower the signal;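 note: estradiol secreted into medium quantified by LC-MS/MS after dansyl derivatisation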
Outline: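 Readout is estradiol in conditioned medium, quantified by reverse-phase HPLC-MS/MS against a 7-point standard curve. Cells: H295R, forskolin-stimulated, then dosed 48 h in 0.1% DMSO; activity fitted in both directions relative to DMSO.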

[19] = CEETOX_H295R_ESTRONE: CeeTox H295R High-throughput Steroidogenesis Assay for Estrone (AID 2283441); details: actives raise or lower the signal
Outline: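 Estrone secreted into medium quantified by LC-MS/MS after dansyl chloride derivatization, following 48 h chemical exposure (0.1% DMSO final) of forskolin-prestimulated (10 uM, 48 h) H295R cells; gain or loss fitted against DMSO; MTT viability in same wells.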

Measured: AC50

Fatty acid synthase (Homo sapiens), sequence (P49327 whole entry, looked up): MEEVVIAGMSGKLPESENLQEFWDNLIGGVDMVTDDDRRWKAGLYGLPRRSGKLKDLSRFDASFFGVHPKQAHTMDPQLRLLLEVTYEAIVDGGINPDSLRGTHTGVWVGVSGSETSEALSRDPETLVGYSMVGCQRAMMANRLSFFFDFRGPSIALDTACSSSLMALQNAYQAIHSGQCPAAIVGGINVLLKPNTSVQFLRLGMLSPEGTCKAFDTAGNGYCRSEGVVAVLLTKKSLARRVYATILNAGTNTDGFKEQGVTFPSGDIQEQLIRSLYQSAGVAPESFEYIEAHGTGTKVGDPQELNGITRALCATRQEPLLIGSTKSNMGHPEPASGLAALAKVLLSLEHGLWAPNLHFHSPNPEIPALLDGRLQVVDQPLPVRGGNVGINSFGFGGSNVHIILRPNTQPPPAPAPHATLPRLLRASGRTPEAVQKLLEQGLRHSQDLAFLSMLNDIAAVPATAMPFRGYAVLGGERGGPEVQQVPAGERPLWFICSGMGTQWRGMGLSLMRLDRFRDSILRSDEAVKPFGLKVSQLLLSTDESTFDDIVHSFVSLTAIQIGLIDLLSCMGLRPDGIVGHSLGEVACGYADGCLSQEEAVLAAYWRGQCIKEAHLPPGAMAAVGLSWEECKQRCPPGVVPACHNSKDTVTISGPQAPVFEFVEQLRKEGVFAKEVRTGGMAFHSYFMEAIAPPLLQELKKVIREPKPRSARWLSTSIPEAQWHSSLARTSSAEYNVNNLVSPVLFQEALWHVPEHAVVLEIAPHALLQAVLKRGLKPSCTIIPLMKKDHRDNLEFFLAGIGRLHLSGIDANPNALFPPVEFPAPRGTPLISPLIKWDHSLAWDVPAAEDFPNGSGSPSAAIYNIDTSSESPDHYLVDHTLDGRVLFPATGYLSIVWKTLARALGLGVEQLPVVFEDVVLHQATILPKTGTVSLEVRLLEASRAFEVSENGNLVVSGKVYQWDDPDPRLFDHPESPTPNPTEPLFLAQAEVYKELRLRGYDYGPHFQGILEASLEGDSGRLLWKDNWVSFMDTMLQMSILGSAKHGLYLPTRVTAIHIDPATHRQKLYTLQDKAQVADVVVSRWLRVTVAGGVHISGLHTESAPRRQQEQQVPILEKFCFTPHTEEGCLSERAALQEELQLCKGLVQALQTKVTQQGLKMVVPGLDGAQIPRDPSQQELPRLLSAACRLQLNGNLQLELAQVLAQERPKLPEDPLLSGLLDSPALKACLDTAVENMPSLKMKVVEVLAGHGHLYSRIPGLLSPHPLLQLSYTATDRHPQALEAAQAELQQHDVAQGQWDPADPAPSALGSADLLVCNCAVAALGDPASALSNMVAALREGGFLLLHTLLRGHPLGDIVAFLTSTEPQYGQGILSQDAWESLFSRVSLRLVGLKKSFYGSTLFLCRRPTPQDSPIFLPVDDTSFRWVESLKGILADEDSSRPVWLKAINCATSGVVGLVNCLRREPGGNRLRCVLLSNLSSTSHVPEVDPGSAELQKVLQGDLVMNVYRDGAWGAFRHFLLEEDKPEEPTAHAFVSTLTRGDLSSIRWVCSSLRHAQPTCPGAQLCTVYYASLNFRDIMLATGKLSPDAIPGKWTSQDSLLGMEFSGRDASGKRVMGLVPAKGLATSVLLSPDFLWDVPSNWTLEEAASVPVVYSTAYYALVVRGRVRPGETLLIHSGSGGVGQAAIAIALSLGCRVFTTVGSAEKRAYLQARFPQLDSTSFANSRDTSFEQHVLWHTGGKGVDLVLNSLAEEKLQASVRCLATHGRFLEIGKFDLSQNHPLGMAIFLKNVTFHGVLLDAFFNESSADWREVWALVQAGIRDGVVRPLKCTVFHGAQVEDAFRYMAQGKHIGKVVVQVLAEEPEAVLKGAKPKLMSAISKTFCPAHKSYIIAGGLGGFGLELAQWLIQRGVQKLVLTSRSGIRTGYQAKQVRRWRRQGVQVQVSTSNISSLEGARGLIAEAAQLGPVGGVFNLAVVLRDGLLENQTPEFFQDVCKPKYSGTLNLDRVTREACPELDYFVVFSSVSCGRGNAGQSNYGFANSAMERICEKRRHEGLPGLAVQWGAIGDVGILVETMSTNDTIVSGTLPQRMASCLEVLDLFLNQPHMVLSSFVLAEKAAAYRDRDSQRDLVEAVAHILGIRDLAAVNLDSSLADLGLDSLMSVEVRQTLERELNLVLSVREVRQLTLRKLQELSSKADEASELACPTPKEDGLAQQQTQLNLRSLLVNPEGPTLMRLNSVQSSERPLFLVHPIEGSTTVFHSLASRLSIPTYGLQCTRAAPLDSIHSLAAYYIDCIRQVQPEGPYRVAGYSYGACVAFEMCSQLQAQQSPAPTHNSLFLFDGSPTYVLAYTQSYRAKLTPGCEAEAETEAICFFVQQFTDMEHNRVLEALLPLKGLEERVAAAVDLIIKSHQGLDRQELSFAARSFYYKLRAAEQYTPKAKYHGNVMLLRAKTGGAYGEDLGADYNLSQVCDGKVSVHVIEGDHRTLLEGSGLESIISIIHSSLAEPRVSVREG

O=C(O)Cc1cc(I)c(Oc2ccc(O)c(I)c2)c(I)c1
active: [1] 88.6 µM | [2] 50 µM | [4] 82.7 µM | [5] 87.5 µM | [6] 9.92 µM | [9] 50 µM | [10] 94.5 µM | [14] 20.2 µM
inactive: [3] | [7] | [8] | [11] | [12] | [13]

C[C@]12CC[C@@H]3c4ccc(O)cc4CC[C@H]3[C@@H]1CCC2=O
active: [15] 0.849 µM | [16] 50 µM | [12] 14.4 µM
not listed: [1] | [7] | [18] | [19]
inactive: all other assays above

Cc1ccc2oc(CN(Cc3ccccc3)C(=O)Nc3c(F)cc(F)cc3F)c(-c3ccc(Cl)cc3)c2c1
active: [15] 0.505 µM | [6] 8.81 µM | [16] 59.5 µM | [7] 22 µM | [10] 8.78 µM | [12] 19.7 µM
not listed: [1]
inactive: all other assays above
